{"source": "paper PMC4336329", "about": "(PLoS ONE, 2015)", "note": "The campaign covered roughly 310,000 compounds. About 14,000 (4.5%) showed an effect of 50% or more. Effects have a minus sign here. The sample as a whole holds a higher share of strong results than the screen did.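 Also: peak tail current of the secondary pulse compared with the same well before compound.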", "data": [{"biological_target": "human ether-à-go-go-related gene (hERG) potassium channel (human, UniProt Q12809)", "sequence (Q12809 whole entry, looked up)": "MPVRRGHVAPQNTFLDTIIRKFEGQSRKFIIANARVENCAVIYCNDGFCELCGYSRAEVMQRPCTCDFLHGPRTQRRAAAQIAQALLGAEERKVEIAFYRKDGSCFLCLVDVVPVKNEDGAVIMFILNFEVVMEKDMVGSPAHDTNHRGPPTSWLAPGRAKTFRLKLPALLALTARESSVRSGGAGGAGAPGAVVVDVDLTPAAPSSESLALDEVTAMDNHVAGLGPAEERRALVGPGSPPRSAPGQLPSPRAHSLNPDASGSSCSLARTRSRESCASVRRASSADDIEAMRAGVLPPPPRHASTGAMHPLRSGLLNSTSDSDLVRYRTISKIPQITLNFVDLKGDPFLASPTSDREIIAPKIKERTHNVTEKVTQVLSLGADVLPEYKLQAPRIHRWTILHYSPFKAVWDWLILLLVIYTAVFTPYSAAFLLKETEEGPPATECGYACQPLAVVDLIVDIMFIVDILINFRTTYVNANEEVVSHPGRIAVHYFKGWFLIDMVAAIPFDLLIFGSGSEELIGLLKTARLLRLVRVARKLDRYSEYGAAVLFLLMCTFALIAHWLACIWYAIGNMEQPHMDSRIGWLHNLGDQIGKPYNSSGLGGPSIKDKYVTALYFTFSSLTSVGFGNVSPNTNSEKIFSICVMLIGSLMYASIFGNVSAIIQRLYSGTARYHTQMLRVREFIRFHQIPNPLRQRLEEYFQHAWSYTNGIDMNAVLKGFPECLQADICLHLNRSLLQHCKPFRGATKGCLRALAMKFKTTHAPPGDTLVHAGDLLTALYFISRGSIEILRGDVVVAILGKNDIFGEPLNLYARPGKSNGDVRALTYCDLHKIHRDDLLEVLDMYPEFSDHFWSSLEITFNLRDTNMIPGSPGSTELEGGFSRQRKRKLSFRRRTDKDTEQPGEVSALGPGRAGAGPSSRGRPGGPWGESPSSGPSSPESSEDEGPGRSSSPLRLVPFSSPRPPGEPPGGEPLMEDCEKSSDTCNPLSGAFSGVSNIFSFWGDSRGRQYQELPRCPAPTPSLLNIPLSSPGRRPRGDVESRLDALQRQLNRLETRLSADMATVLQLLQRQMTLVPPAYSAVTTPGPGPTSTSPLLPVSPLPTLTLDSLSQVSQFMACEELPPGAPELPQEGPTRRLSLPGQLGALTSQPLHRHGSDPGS", "test": "primary screen, population patch clamp on CHO cells stably expressing hERG; higher = less effect of the substance", "units": {"hERG current change (%, negative = inhibition) at 10uM": "%"}, "values": [{"smiles": "Cc1ccc(C(O)(C(=O)NNc2ccc3ccccc3[nH+]2)c2ccc(C)cc2)cc1.[Cl-]", "hERG current change (%, negative = inhibition) at 10uM": 12.9}, {"smiles": "O=C(/C=C/c1cccc([N+](=O)[O-])c1)NCCSCc1cccc(Cl)c1", "hERG current change (%, negative = inhibition) at 10uM": -18.9}, {"smiles": "O=C(c1ccc(-n2cncn2)c([N+](=O)[O-])c1)N1CCN(S(=O)(=O)c2cccc(F)c2)CC1", "hERG current change (%, negative = inhibition) at 10uM": -71.9}, {"smiles": "CC1(C)Cc2c(sc(NC(=O)COc3ccc(Cl)cc3)c2C(N)=O)C(C)(C)N1", "hERG current change (%, negative = inhibition) at 10uM": 0.951}, {"smiles": "Cc1ccc(CNC(=O)Cn2cnc(S(=O)(=O)N3CCCCC3)c2)o1", "hERG current change (%, negative = inhibition) at 10uM": -2.35}, {"smiles": "Cc1cccc(C(=O)N2CCCC(Nc3ccc(C(C)C)cc3)C2)n1", "note": "(stereo not shown)", "hERG current change (%, negative = inhibition) at 10uM": 0.95}, {"smiles": "O=C(c1ccccc1Br)N1CCN(c2ccc([N+](=O)[O-])c(N3CCOCC3)c2)CC1", "hERG current change (%, negative = inhibition) at 10uM": -11.5}, {"smiles": "CCCOC(=O)c1ccc(NC(=O)C(=O)NCC2CCCO2)cc1", "note": "(stereo not shown)", "hERG current change (%, negative = inhibition) at 10uM": 4.7}, {"smiles": "COc1ccc2c(c1)CC/C(=C/c1ccccn1)C2=O", "hERG current change (%, negative = inhibition) at 10uM": 3.19}, {"smiles": "CN(C)c1ccc(CN2CCCCC2)cc1", "hERG current change (%, negative = inhibition) at 10uM": 14.9}, {"smiles": "N#Cc1cccc(CN2CCC(=O)N([C@H](CO)c3ccccc3)CC2)c1", "hERG current change (%, negative = inhibition) at 10uM": -4.9}, {"smiles": "O=S(=O)(c1ccccc1)N(CC(O)Cn1c2ccccc2c2ccccc21)c1ccccc1", "note": "(stereo not shown)", "hERG current change (%, negative = inhibition) at 10uM": 14.9}, {"smiles": "CC(C)(CO)NCc1cccc(OCc2ccc(Cl)cc2)c1", "hERG current change (%, negative = inhibition) at 10uM": -30.8}, {"smiles": "COc1ccccc1NC(=O)CSc1nc2ccccc2c(=O)n1C", "hERG current change (%, negative = inhibition) at 10uM": 12.1}, {"smiles": "CC(C)c1ccc(CN(C)C(=O)c2ccc(S(=O)(=O)NCc3ccco3)cc2)cc1", "hERG current change (%, negative = inhibition) at 10uM": -33.7}, {"smiles": "OCCN=C1CCCc2c1[nH]c1ccc(Br)cc21", "hERG current change (%, negative = inhibition) at 10uM": 6.45}, {"smiles": "CCOC(=O)C1(CCOc2ccccc2)CCN(Cc2ccc(COC)o2)CC1", "hERG current change (%, negative = inhibition) at 10uM": -63.7}, {"smiles": "COc1ccc([C@H]2CC(=O)C=C(c3cccc(CO)c3)C2)cc1", "hERG current change (%, negative = inhibition) at 10uM": -59.3}, {"smiles": "CCN(CC)CCCN(C(=O)Cn1nnc(-c2ccc(OC)c(OC)c2)n1)C(C(=O)NC(C)(C)C)c1ccc(F)cc1", "note": "(stereo not shown)", "hERG current change (%, negative = inhibition) at 10uM": -74.5}, {"smiles": "CCOc1ccc(-n2c(SCC)nc3c(c2=O)SCC3)cc1", "hERG current change (%, negative = inhibition) at 10uM": 15}, {"smiles": "Cc1ccc2nc(COc3ccc(Cl)cc3)cc(=O)n2c1", "hERG current change (%, negative = inhibition) at 10uM": 15}, {"smiles": "Cc1[nH]c2ccccc2c1/C=N\\NC(=O)c1ccco1", "hERG current change (%, negative = inhibition) at 10uM": 11.1}, {"smiles": "Cc1c(CC(=O)NCC(=O)NCC(=O)O)c(=O)oc2cc3c(cc12)CCC(C)(C)O3", "hERG current change (%, negative = inhibition) at 10uM": 12.5}, {"smiles": "Cc1cc(S(=O)(=O)N2CCOCC2)c(C)s1", "hERG current change (%, negative = inhibition) at 10uM": 9.26}, {"smiles": "O=C(OCC(=O)N1CCN(C(=O)c2ccco2)CC1)c1ccccc1C(=O)c1ccc(Cl)cc1", "hERG current change (%, negative = inhibition) at 10uM": -64.8}]}]}
